Measurements taken from PubChem BioAssay (EPA / NIEHS).
Inconclusive results are not listed. More than one record can exist for a structure, and the calls need not agree. The source made the active and inactive calls. The calls were made as follows, unless noted: active = hit-call score of the fitted dose curve at least 0.9, where 1 is the maximum; inconclusive = response in the unintended direction; inactive = score below 0.9.

Columns and labels:
[1] = TOX21_p53_BLA_p2_viability: Viability Assessment in the Tox21 HCT-116 p53 Agonism Beta-lactamase Assay, Phase 2 (AID 2283591);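 also: compound exposure lasted 16 h at 37 °C; actives lower the ATP signal meaning cytotoxicity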
How it was run: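 HCT116 p53-bla cells, 4000/well, dosed after 5 h plating (217-fold dilution of DMSO stocks) and incubated 16 h at 37C. Viability taken as cellular ATP by CellTiter-Glo luminescence after 30 min RT; signal loss marks cytotoxicity.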

[2] = TOX21_p53_BLA_p3_viability: Viability Assessment in the Tox21 HCT-116 p53 Agonism Beta-lactamase Assay, Phase 3 (AID 2283593);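 also: cells exposed to compound for 16 h before reading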
How it was run: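 HCT116 cells, 4000/well, dosed 5 h after plating by pin transfer (217-fold dilution from DMSO stock) and incubated 16 h at 37C, 5% CO2. Viability read as ATP luminescence with CellTiter-Glo after 30 min at room temperature.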

[3] = molecular target: Cellular tumor antigen p53 (Homo sapiens) (UniProt P04637); experiment: TOX21_p53_BLA_p3_ratio: Tox21 HCT-116 p53 Agonism Beta-lactamase Assay, Ratio, Phase 3 (AID 2283596)
How it was run: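 Cells were seeded at 4000/well, rested 5 h at 37C, then dosed with DMSO compound solutions (217-fold dilution) for 16 h. CCF4-AM substrate was loaded for 2 h at room temperature, and the 460/530 nm emission ratio was fitted for gain of signal versus DMSO.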

[4] = molecular target: Cellular tumor antigen p53 (Homo sapiens) (UniProt P04637); experiment: TOX21_p53_BLA_p5_ratio: Tox21 HCT-116 p53 Agonism Beta-lactamase Assay, Ratio, Phase 5 (AID 2283599)
How it was run: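 HCT-116 p53-bla cells (4000/well) plated 5 h, dosed with compound (217-fold DMSO dilution) for 16 h at 37 C; CCF4-AM substrate 2 h at room temperature. Activity is the 460/530 nm emission ratio (405 nm excitation), fitted in gain-of-signal direction versus DMSO.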

[5] = TOX21_p53_BLA_p4_viability: Viability Assessment in the Tox21 HCT-116 p53 Agonism Beta-lactamase Assay, Phase 4 (AID 2283597);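 also: hits lower the luminescence signal meaning cytotoxicity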
How it was run: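 Viability is taken as cellular ATP: after 16 h compound exposure of HCT116 cells and a 2 h room-temperature CCF4-AM substrate step, CellTiter-Glo reagent is added and luminescence is measured 30 min later.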

[6] = TOX21_p53_BLA_p5_viability: Viability Assessment in the Tox21 HCT-116 p53 Agonism Beta-lactamase Assay, Phase 5 (AID 2283600)
How it was run: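 Viability is taken from cellular ATP content, measured by luciferase luminescence in the same wells after the beta-lactamase ratio read. Cells are seeded at 4000 per well and exposed to DMSO-dissolved compounds, diluted 217-fold, for 16 h.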

[7] = molecular target: Cellular tumor antigen p53 (Homo sapiens) (UniProt P04637); experiment: TOX21_p53_BLA_p4_ratio: Tox21 HCT-116 p53 Agonism Beta-lactamase Assay, Ratio, Phase 4 (AID 2283601)
How it was run: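 HCT-116 p53 beta-lactamase reporter cells (4000/well) preincubated 5 h, then compound (217-fold dilution of DMSO stock) for 16 h at 37C. CCF4-AM substrate added 2 h at room temperature; 460/530 nm emission ratio fitted upward versus DMSO.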

PGR (gene 5241) [8] = molecular target: PGR (gene 5241) (UniProt P06401); experiment: TOX21_PR_BLA_Followup_Antagonist_ratio: Tox21 HEK293 Progesterone Receptor (PR) Antagonism Beta-lactamase Follow-Up Assay, Ratio (AID 2283934);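 also: PR-UAS-bla HEK293T cells stimulated with 1 nM R5020 agonist for 16 hr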
How it was run: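 Measured in PR-UAS-bla HEK293T cells co-treated with compound and 1 nM promegestone for 16 hr; beta-lactamase ratio read after 2 h FRET substrate loading, with parallel CellTiter-Glo cytotoxicity.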

[9] = TOX21_PR_BLA_Followup_Agonist_viability: Viability Assessment in the Tox21 HEK293 Progesterone Receptor (PR) Agonism Beta-lactamase Follow-Up Assay (AID 2283935);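 also: signal loss means lower viability so actives are cytotoxic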
How it was run: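 Viability is read as CellTiter-Glo luminescence, where loss of signal indicates cytotoxicity. The cells are PR-UAS-bla HEK293T given compounds for 16 hr at 37C and 5% CO2, in the same wells used for the bla readout.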

[10] = TOX21_PR_BLA_Followup_Antagonist_viability: Viability Assessment in the Tox21 HEK293 Progesterone Receptor (PR) Antagonism Beta-lactamase Follow-Up Assay (AID 2283936);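 also: cells exposed to compound with R5020 agonist for 16 h; hits lower the luminescence signal meaning cytotoxicity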
How it was run: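 PR-UAS-bla HEK293T cells in medium with 2% charcoal-stripped FBS were treated with compounds plus R5020 for 16 hr at 37C. After the beta-lactamase read, CellTiter-Glo was added to the same wells and luminescence read after 30 min at room temperature.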

PGR (gene 5241) [11] = molecular target: PGR (gene 5241) (UniProt P06401); experiment: TOX21_PR_LUC_Followup_Antagonist: Tox21 HEK293 Progesterone Receptor (PR) Antagonism Luciferase Follow-Up Assay (AID 2283938);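 also: curve fitted upward as signal gain over DMSO baseline despite antagonist label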
How it was run: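 A follow-up to the PR bla screen using HEK293-PR-A-luc cells, multiplexed with cell viability to flag cytotoxicity. Reporter luminescence after 16 h compound exposure was analysed relative to DMSO.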

[12] = TOX21_PR_LUC_Followup_Antagonist_viability: Viability Assessment in the Tox21 HEK293 Progesterone Receptor (PR) Antagonism Luciferase Follow-Up Assay (AID 2283940)
How it was run: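 Loss of CellTiter-Glo ATP signal indicates cytotoxicity in HEK293-PR-A-luc cells grown in 10% charcoal-stripped FBS medium, seeded 3,000 per well and incubated 16 h with compound at 37C.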

[13] = TOX21_PR_LUC_Followup_Agonist_viability: Viability Assessment in the Tox21 HEK293 Progesterone Receptor (PR) Agonism Luciferase Follow-Up Assay (AID 2283941);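 also: loss of signal means cytotoxicity so actives lower viability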
How it was run: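 Seeding: HEK293-PR-A-luc, 3,000 cells/well, 5 h at 37C. Treatment: compound in DMSO, 16 h, 37C. Read: CellTiter-Glo ATP luminescence, signal loss taken as lower viability.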

[14] = CCTE_Harrill_HTTr_Viability_MCF7: CCTE's 6-hour Cell Viability Assessment for the High-Throughput Transcriptomics (HTTr) Platform, in MCF-7 cells cultured in DMEM + 10% fetal bovine serum, Harrill Lab (AID 2284010; active = hit-call score of the fitted dose curve at least 0.9, where 1 is the maximum; inactive = score below 0.9)
How it was run: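 Eight-point concentration series, six-hour exposure. Propidium iodide exclusion imaged to assess membrane integrity as a cytotoxicity readout; bidirectional fitting was done with DMSO as negative control and activity baseline.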

[15] = CCTE_Harrill_HTTr_Apoptosis_MCF7: CCTE's 6-hour Apoptosis Assessment for the High-Throughput Transcriptomics (HTTr) Platform, in MCF-7 cells cultured in DMEM + 10% fetal bovine serum, Harrill Lab (AID 2284011; active = hit-call score of the fitted dose curve at least 0.9, where 1 is the maximum; inactive = score below 0.9)
How it was run: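 Cells are dosed with test chemicals at eight concentrations and imaged 6 hours later for caspase-3/7 activity using a green fluorogenic detection reagent. Activity is fitted in both directions against DMSO controls.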

[16] = CCTE_Harrill_HTTr_CellCount_MCF7: CCTE's Cell Proliferation Assessment for the High-Throughput Transcriptomics (HTTr) Platform, Harrill Lab (AID 2284012);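 also: count of Hoechst-stained nuclei per well by high-content imaging in MCF-7 cells; cells exposed to compound for six hours; intended direction is loss of nuclei count meaning fewer cells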
How it was run: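 For this full-screen endpoint, MCF-7 cultures received eight compound dilutions for six hours. Well nuclei counts from Hoechst imaging were analyzed relative to DMSO.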

[17] = TAMU_PeakParms_SingleDonor1434_Chronotropy: Texas A&M University (TAMU) 1.5-hr Human Induced Pluripotent Stem Cell (iPSC)-derived Cardiomyocytes Calcium (Ca+2) Flux Assay for Cardiotoxicity: Chronotropy (changes in peak frequency) (AID 2284217; active = hit-call score of the fitted dose curve at least 0.9, where 1 is the maximum; inactive = score below 0.9); conditions: actives raise or lower the signal
How it was run: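 Beat frequency of single-donor iPSC cardiomyocytes was recorded through a calcium-sensitive dye 1.5 hours after exposure to four concentrations up to 100 uM. An EC05 point of departure was derived.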

[18] = TAMU_HCS_1.5hr_SingleDonor1434_Cytotoxicity: Cytotoxicity Assessment using High-content Screening (HCS) Fluorescent Imaging for the Texas A&M University (TAMU) 1.5-hr Human Induced Pluripotent Stem Cell (iPSC)-derived Cardiotoxicity Assay (AID 2284234)
How it was run: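 Nuclear counts from Hoechst 33342 imaging define cytotoxicity here, with EC10 (10% cell-count loss relative to DMSO) as point of departure. iPSC cardiomyocytes received 0.2-100 uM test chemical in 0.5% DMSO for 1.5 h at 37 C.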

[19] = TAMU_PeakParms_SingleDonor1434_QT: Texas A&M University (TAMU) 1.5-hr Human Induced Pluripotent Stem Cell (iPSC)-derived Cardiomyocytes Calcium (Ca+2) Flux Assay for Cardiotoxicity: QT (decay-rise ratio) (AID 2284235)
How it was run: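 Decay/rise ratio of calcium-flux fluorescence scored after 90 min exposure (37C) of donor 1434 iPSC cardiomyocytes to 0.2–100 uM (0.5% DMSO). Beat-cessation and severe-notch points removed; POD is EC05, a 5% rise over DMSO.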

[20] = TAMU_PeakParms_SingleDonor1434_Asystole: Texas A&M University (TAMU) 1.5-hr Human Induced Pluripotent Stem Cell (iPSC)-derived Cardiomyocytes Calcium (Ca+2) Flux Assay for Cardiotoxicity: Asystole (quiescence of beating) (AID 2284328)
How it was run: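 Donor 1434 iPSC-cardiomyocytes exposed 90 min at 37C, 5% CO2, to 0.2, 1, 10 and 100 uM in 0.5% DMSO. Ca2+ dye fluorescence gave average peak frequency; POD is EC95, a 95% beat-rate drop versus controls.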

Measured: AC50

Chain of PGR (gene 5241) (P06401 whole entry, looked up): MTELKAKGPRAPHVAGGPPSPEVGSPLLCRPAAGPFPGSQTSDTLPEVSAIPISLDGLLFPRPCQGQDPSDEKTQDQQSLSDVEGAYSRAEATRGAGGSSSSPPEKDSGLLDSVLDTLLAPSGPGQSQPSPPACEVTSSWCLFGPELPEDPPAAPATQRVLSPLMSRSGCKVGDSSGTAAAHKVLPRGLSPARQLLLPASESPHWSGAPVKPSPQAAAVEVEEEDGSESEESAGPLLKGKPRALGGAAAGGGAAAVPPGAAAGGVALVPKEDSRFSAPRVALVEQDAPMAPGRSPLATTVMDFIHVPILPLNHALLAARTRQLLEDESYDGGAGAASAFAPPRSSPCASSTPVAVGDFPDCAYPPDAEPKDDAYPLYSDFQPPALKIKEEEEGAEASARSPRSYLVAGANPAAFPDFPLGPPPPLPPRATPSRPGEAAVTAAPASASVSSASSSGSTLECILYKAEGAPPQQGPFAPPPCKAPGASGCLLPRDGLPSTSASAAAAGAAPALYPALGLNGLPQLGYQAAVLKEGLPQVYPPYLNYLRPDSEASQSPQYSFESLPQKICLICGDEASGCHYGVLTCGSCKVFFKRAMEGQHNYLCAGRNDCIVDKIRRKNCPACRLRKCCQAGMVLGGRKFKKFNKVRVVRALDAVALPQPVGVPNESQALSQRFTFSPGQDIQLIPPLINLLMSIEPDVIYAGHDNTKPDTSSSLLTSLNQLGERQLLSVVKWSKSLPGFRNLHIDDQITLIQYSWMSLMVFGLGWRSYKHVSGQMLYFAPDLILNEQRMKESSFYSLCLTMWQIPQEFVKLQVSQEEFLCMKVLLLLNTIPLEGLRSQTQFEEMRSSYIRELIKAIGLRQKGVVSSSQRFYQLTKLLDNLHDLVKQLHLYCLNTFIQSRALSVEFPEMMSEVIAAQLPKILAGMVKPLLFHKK
Chain of Cellular tumor antigen p53 (Homo sapiens) (P04637 whole entry, looked up): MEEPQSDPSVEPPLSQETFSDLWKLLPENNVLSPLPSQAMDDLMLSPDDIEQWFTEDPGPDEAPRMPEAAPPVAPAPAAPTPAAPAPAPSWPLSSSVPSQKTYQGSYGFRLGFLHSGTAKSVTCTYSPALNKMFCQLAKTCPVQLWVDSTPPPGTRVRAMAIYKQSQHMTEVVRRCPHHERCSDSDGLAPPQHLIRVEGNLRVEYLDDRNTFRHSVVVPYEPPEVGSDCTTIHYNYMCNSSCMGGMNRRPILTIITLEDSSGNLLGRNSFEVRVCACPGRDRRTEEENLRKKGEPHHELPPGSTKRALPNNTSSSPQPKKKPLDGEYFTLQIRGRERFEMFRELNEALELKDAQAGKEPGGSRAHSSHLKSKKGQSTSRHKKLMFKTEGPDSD

C[C@@H]1C[C@H]2[C@@H]3CCC4=CC(=O)C=C[C@]4(C)[C@@]3(F)[C@@H](O)C[C@]2(C)[C@H]1C(=O)CO
inactive: [1] | [2] | [3] | [4]

COc1ccc(CCN(C)CCCC(C#N)(c2cc(OC)c(OC)c(OC)c2)C(C)C)cc1OC (stereo not drawn)
inactive: [1] | [2] | [3] | [5] | [6] | [7]

CC(=O)OCC(=O)[C@@]1(OC(C)=O)[C@@H](C)C[C@H]2[C@@H]3C[C@H](F)C4=CC(=O)C=C[C@]4(C)[C@@]3(F)[C@@H](O)C[C@@]21C
inactive: [1] | [2] | [3] | [5] | [6] | PGR (gene 5241) [8] | [9] | [10] | PGR (gene 5241) [11]

CC(C)(C)NCC(O)COc1ccc(NC(=O)NC2CCCCC2)cc1 (stereo not drawn)
inactive: [1] | [2] | [3] | [5] | [6]

CCOC(=O)Cn1c(=O)sc2cccc(Cl)c21
inactive: [1] | [2] | [3] | [4] | [6] | [7]

CC(=O)Oc1ccc([N+](=O)[O-])cc1CCl
inactive: [1] | [2] | [4]
active: [3] 73.1 µM

CN1CCN(C2Cc3ccccc3Sc3ccc(Cl)cc32)CC1 (stereo not drawn)
active: [1] 34.4 µM | [2] 34.5 µM | [5] 34.3 µM
inactive: [3] | [6] | [7]

O=C(O)c1ccccc1Cl
inactive: [1] | [2] | [3] | [4] | [6] | [7]

CC(=O)c1ccc2c(c1)N(CCCN1CCN(CCO)CC1)c1ccccc1S2
inactive: [1] | [2] | [3] | [6]
active: [5] 31.6 µM

COc1ccccc1OCC(O)CN1CCN(CC(=O)Nc2c(C)cccc2C)CC1 (stereo not drawn)
inactive: [1] | [2] | [3] | [5] | [7]

OC(CCN1CCCCC1)(c1ccccc1)C1CC2C=CC1C2 (stereo not drawn)
inactive: [1] | [2] | [3] | [5] | [6]

COCCOC(=O)C1=C(C)NC(C)=C(C(=O)OC(C)C)C1c1cccc([N+](=O)[O-])c1 (stereo not drawn)
inactive: [1] | [2] | [3] | [5] | [4] | [9] | [10] | [12] | [13]
active: PGR (gene 5241) [8] 23 µM | PGR (gene 5241) [11] 26.4 µM

CC(CCl)OC(C)CCl (stereo not drawn)
inactive: [1] | [2] | [3] | [5] | [4] | [7]

OCC(O)CS (stereo not drawn)
inactive: [1] | [2] | [3] | [5] | [4] | [7]

CCCCCCCCCCCBr
inactive: [1] | [2] | [3] | [5] | [4] | [7]

CO[C@@H]1[C@@H](O[C@@H]2O[C@H](C)[C@@H](O[C@H]3C[C@@](C)(O)[C@@H](O)[C@H](C)O3)[C@H](N(C)C)[C@H]2O)[C@@H](CC=O)C[C@@H](C)[C@@H](O[C@@H]2CC[C@H](N(C)C)[C@@H](C)O2)/C=C/C=C/C[C@@H](C)OC(=O)C[C@H]1OC(C)=O
inactive: [1] | [2] | [3] | [5] | [4] | [7]

CCOC(=O)c1cccnc1
inactive: [1] | [2] | [3] | [5] | [4] | [7]

CCOC(=O)Cc1ccc(-c2ccccc2)cc1
inactive: [1] | [2] | [3] | [5] | [6]

CCN(CC)C(=O)N1CCN(C)CC1
inactive: [1] | [2] | [3] | [5] | [7]

COCC(=O)Nc1c(I)c(C(=O)NCC(O)CO)c(I)c(C(=O)N(C)CC(O)CO)c1I (stereo not drawn)
inactive: [1] | [2] | [3] | [6] | [7]

O=C(O)C(Cc1cc(I)c(O)c(I)c1)c1ccccc1 (stereo not drawn)
inactive: [1] | [2] | [3] | [4] | [7]

Nc1ccccc1S(=O)(=O)c1ccccc1
inactive: [1] | [2] | [3] | [4] | [6] | [7] | PGR (gene 5241) [8] | [9] | PGR (gene 5241) [11] | [12] | [13]

COC(OC)OC
inactive: [1] | [2] | [3] | [7]

CC(N)C(=O)OC(C)(C)Cc1ccc(Cl)cc1 (stereo not drawn)
inactive: [1] | [2] | [3] | [6] | [7]

C=CCN1CCCC1CNC(=O)c1cc(S(N)(=O)=O)cc(OC)c1OC (stereo not drawn)
inactive: [1] | [2] | [3] | [4] | [7]

NC(=S)NS(=O)(=O)c1ccc(N)cc1
inactive: [1] | [2] | [5] | [4] | [6]

NC(Cc1ccc(Cl)cc1)C(=O)O (stereo not drawn)
inactive: [1] | [2] | [3] | [7]

COc1ccc(CCN(C)CCCC(C#N)(c2ccc(OC)c(OC)c2)C(C)C)cc1OC (stereo not drawn)
active: [5] 39.2 µM
inactive: [1] | [2] | [5] | [6] | [14] | [15] | [16] | [17] | [18] | [19] | [20]

COc1cc2c(cc1OC)CC(=O)N(CCCN(C)C[C@H]1Cc3cc(OC)c(OC)cc31)CC2
inactive: [1] | [2] | [3] | [6] | [7]
